Results on 8 compounds are retold here after PubChem BioAssay (Tox21).

“And” between values parts separate entries of the source, which are not always exact repeats. Equal values may be shown once. Inconclusive results are not listed. The source made the active and inactive calls. The call rests on the fitted dose curve; in most records, active means well fitted curve in the direction sought with a large enough effect in the repeat runs; inconclusive means weak or mixed curves; inactive means no such curve, though single readings can be large; an effect the other way counts as inactive or inconclusive.

Assay [1] can be described thus: qHTS RealTime-Glo MT Cell Viability Assay in HEK293 cells - 40 hour (AID 1224874). Further: nearly all actives have a fitted effect of over 50% in size. Further: potency means the concentration at half of the fitted maximal effect. The following applies: RealTime-Glo luminescence; max response: active compounds read low. A digest of the protocol:
(§1)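 Nonlytic bioluminescent viability monitoring. HEK293 at 600 cells/well with reagent; 5 h settle; compound transfer by pintool; plates held at 37 C and read at set time points.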

The nature of assay [2]: A CellTox Green Cytotoxicity Assay to monitor cytotoxicity in HEK293 cells - 24 hour (AID 1224875). Further: series mostly up to about 77 µM; nearly all actives have a fitted effect of over 45% in size. A digest of the protocol: (§2)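 Cytotoxicity was tracked continuously in HEK293 cells by a DNA-binding dye excluded from viable cells. Compounds were transferred in DMSO 5 h after seeding; fluorescence was recorded at intervals up to 40 h.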
A short description of assay [3]: A CellTox Green Cytotoxicity Assay to monitor cytotoxicity in HepG2 cells - 16 hour (AID 1224876). Further: nearly all actives have a fitted effect of over 45% in size. A digest of the protocol:
(§3)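 Real-time, homogeneous cytotoxicity readout: dead-cell DNA staining by CellTox Green in HepG2 monolayers, fluorescence measured at timed intervals up to 40 h of continuous compound exposure.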

Assay [4] in a line: qHTS RealTime-Glo MT Cell Viability Assay in HepG2 cells - 32 hour (AID 1224877). Further: nearly all actives have a fitted effect of over 55% in size. A digest of the protocol:
(§4)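 Cells + NanoLuc/prosubstrate dispensed (600 cells/well) → 5 h at 37 C/5% CO2 → compounds in DMSO transferred → 40 h incubation at 37 C, luminescence read at 0, 8, 16, 24, 32, 40 h.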

Assay [5] can be described thus: A CellTox Green Cytotoxicity Assay to monitor cytotoxicity in HepG2 cells - 24 hour (AID 1224878). Further: nearly all actives have a fitted effect of over 45% in size. A digest of the protocol: as §3
Assay [6] can be described thus: A CellTox Green Cytotoxicity Assay to monitor cytotoxicity in HepG2 cells - 40 hour (AID 1224879). Further: nearly all actives have a fitted effect of over 40% in size. A digest of the protocol:
as §3

Assay [7] can be described thus: qHTS RealTime-Glo MT Cell Viability Assay in HEK293 cells - 0 hour (AID 1224880). Further: top concentration of the series differs between compounds; nearly all actives have a fitted effect of over 45% in size. A digest of the protocol: as §1
Assay [8] is described as follows: A CellTox Green Cytotoxicity Assay to monitor cytotoxicity in HEK293 cells - 32 hour (AID 1224881). Further: nearly all actives have a fitted effect of over 40% in size. A digest of the protocol: as §2
A short description of assay [9]: A CellTox Green Cytotoxicity Assay to monitor cytotoxicity in HepG2 cells - 0 hour (AID 1224882). Further: nearly all actives have a fitted effect of over 35% in size. A digest of the protocol: as §3
A short description of assay [10]: A CellTox Green Cytotoxicity Assay to monitor cytotoxicity in HepG2 cells - 32 hour (AID 1224883). Further: nearly all actives have a fitted effect of over 50% in size. A digest of the protocol:
as §3

Assay [11] is described as follows: A CellTox Green Cytotoxicity Assay to monitor cytotoxicity in HEK293 cells - 8 hour (AID 1224884). Further: nearly all actives have a fitted effect of over 35% in size. A digest of the protocol: as §2
Assay [12] can be described thus: qHTS RealTime-Glo MT Cell Viability Assay in HepG2 cells - 16 hour (AID 1224885). Further: nearly all actives have a fitted effect of over 50% in size. A digest of the protocol: as §4
The nature of assay [13]: qHTS RealTime-Glo MT Cell Viability Assay in HEK293 cells - 24 hour (AID 1224886). Further: nearly all actives have a fitted effect of over 50% in size. Further: potency means the concentration at half of the fitted maximal effect. On activity change, negative = cytotoxicity: top concentration of the series differs between compounds. A digest of the protocol:
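Tox21 10K qHTS, HEK293, 600 cells/well, RealTime-Glo reagent co-dispensed with cells; 5 h preincubation, compound by pintool, 37 C, luminescence at 0–40 h.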

A short description of assay [14]: qHTS RealTime-Glo MT Cell Viability Assay in HEK293 cells - 8 hour (AID 1224887). A digest of the protocol:
as §1

Assay [15] in a line: A CellTox Green Cytotoxicity Assay to monitor cytotoxicity in HEK293 cells - 16 hour (AID 1224888). Further: nearly all actives have a fitted effect of over 35% in size. A digest of the protocol:
as §2

Assay [16] in a line: qHTS RealTime-Glo MT Cell Viability Assay in HepG2 cells - 0 hour (AID 1224889). Further: nearly all actives have a fitted effect of over 50% in size. A digest of the protocol: as §4
Assay [17] is described as follows: qHTS assay to identify small molecule antagonists of the estrogen receptor alpha (ER-alpha) signaling pathway using the BG1 cell line in the presence of 0.1 nM 17-beta-estradiol - cell viability counter screen (AID 1259241). Further: nearly all actives have a fitted effect of over 40% in size. A digest of the protocol:
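Viability in VM7Luc4E2 cells after 22 hr compound exposure under 0.1 nM 17beta-estradiol stimulation, by CellTiter-Fluor.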

Assay [18] can be described thus: qHTS assay to identify small molecule antagonists of the androgen receptor (AR) signaling pathway using the MDA cell line in the presence of 0.5 nM R1881 - cell viability counter screen (AID 1259242). Further: nearly all actives have a fitted effect of over 45% in size. A digest of the protocol:
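Cytotoxicity toward MDA-kb2 cells is measured by CellTiter-Fluor live-cell protease fluorescence after 16 hr compound exposure at 37C in the presence of 0.5 nM R1881 stimulator.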

The target in assay [19] is Androgen receptor (Homo sapiens) (UniProt P10275). Description: qHTS assay to identify small molecule antagonists of the androgen receptor (AR) signaling pathway using the MDA cell line in the presence of 0.5 nM R1881 (AID 1259243). Further: nearly all actives have a fitted effect of over 50% in size. A digest of the protocol:
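Steps: seed MDA-kb2 cells, incubate 5 hr at 37C; pin-transfer compounds in DMSO; add R1881 to 0.5 nM final; incubate 16 hr; add ONE-Glo, wait 30 min at room temperature; read luminescence.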

Assay [20] can be described thus: A CellTox Green Cytotoxicity Assay to monitor cytotoxicity in HepG2 cells - 8 hour (AID 1224890). Further: nearly all actives have a fitted effect of over 45% in size. A digest of the protocol: as §3
On the % scale 0 is the no-effect control and ±100 the full control effect.

Androgen receptor (Homo sapiens), sequence (P10275 whole entry, looked up): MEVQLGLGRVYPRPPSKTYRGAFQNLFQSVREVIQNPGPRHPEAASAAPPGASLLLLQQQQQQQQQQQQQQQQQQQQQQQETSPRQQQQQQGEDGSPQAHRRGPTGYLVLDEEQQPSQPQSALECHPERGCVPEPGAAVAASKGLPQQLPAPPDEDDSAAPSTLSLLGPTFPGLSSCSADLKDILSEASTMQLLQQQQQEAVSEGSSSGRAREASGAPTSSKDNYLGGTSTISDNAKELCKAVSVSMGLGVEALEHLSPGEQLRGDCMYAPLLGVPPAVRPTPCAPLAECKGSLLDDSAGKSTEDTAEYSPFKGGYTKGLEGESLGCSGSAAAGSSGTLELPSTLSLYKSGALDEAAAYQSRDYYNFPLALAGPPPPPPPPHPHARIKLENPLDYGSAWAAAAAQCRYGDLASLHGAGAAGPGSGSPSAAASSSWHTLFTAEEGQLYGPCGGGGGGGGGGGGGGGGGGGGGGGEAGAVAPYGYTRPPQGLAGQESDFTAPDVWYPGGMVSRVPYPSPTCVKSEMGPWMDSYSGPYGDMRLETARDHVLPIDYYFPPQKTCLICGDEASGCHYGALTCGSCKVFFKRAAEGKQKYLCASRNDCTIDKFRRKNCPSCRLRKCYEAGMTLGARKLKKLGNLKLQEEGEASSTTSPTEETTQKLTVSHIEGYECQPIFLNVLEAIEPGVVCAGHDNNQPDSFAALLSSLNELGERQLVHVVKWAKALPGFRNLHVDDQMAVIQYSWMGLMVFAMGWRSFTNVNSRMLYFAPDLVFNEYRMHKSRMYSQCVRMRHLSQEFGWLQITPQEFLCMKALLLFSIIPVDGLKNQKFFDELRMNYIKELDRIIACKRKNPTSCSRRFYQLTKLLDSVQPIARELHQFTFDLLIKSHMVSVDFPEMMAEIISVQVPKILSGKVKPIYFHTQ

Take `C=C(C)CCl`: the max response in assay [1] is 0.792% (inactive) and 2.61% (inactive). Besides, the Potency result in [2], in [3], in assay [5], in assay [6], in assay [8] and in [9] was “inactive” in each case. For the same compound, the Potency result in assay [10], in assay [11], in assay [15], in assay [17] and in assay [19] was “inactive” in each case. Besides, the outcome in assay [4], in assay [7], in assay [12], in [14], in [16] and in assay [18] was inactive. In addition, the activity change, negative = cytotoxicity in assay [13] was 6.36% [at 6.97 µM] (inactive).

Regarding `CN1C(=O)CN=C(c2ccccc2)c2cc(Cl)ccc21`, the max response in assay [1] is -22% (inactive). The Potency entry in assay [2], in assay [3], in [5], in assay [6], in [8] and in [9] was “inactive” in each case. Moreover, the Potency result in assay [10], in assay [11], in assay [13], in [15] and in assay [17] was “inactive” in each case. For the same compound, the outcome in [4], in assay [7], in [12], in assay [14], in [16] and in assay [18] was inactive.

As to `CC(C)(C)C(O)(CCc1ccc(Cl)cc1)Cn1cncn1` (stereo not given), the Potency is 44.2 µM (active) and 54.9 µM (active) in [1]; 49.6 µM (active) and 54.9 µM (active) in assay [13]. Besides, the Potency entry in [2], in assay [3], in assay [8], in assay [9], in [11] and in assay [15] was “inactive” each time. Further, the Potency result in assay [20] and in assay [17] was “inactive” throughout. The outcome in assay [4], in [7], in [12], in assay [16] and in [18] was inactive.

Consider `CCCCN(CCCC)SN(C)C(=O)Oc1cccc2c1OC(C)(C)C2`, for which the max response in assay [1] was -26.5% (inactive). Besides, the Potency result in assay [2], in [3], in [5], in assay [6], in assay [8] and in assay [9] was “inactive” each time. In addition, the Potency entry in assay [10], in [11], in [15] and in assay [17] was “inactive” in each case. Moreover, the call in [4], in [7], in [12], in assay [16] and in assay [18] was inactive.

For `CCC[CH2][Sn]([Cl])([Cl])[Cl]`, the Potency entry in assay [2], in assay [3], in [5], in assay [6], in assay [8] and in assay [9] was “inactive” in each case. Further, the Potency entry in assay [10], in assay [11], in assay [13], in assay [15], in assay [20] and in assay [17] was “inactive” throughout. Also, the call in assay [4], in assay [7], in assay [12], in [14], in assay [16] and in assay [18] was inactive.

Regarding `Cc1cc(-c2cc(C)c(N)c(C)c2)cc(C)c1N`, the max response in assay [1] was -25.8% (inactive) and -12.6% (inactive). For the same compound, the Potency entry in assay [2], in [3], in assay [5], in assay [6], in assay [8] and in [9] was “inactive” throughout. For the same compound, the Potency result in assay [10], in assay [11], in [13], in [15] and in [17] was “inactive” throughout. The call in assay [4], in assay [7], in assay [12], in [14], in [16] and in [18] was inactive.

With `CC(Br)C(=O)O` (stereo not given), the max response in assay [1] is 0.901% (inactive) and -24.8% (inactive). The Potency result in assay [2], in [3], in [5], in assay [6], in assay [8] and in assay [9] was “inactive” in each case. Also, the Potency entry in assay [10], in assay [11], in assay [13], in [15] and in [17] was “inactive” each time. The compound was called inactive in assay [4], in assay [7], in assay [12], in assay [14], in assay [16] and in [18].

For the compound `O=C(O)c1ccccn1`, the max response in assay [1] was -2.82% (inactive) and 14.7% (inactive). Further, the Potency entry in assay [2], in assay [3], in assay [5], in assay [6], in [8] and in [9] was “inactive” each time. Besides, the Potency result in assay [10], in assay [11], in assay [13], in [15] and in assay [17] was “inactive” each time. Further, the result in assay [4], in assay [7], in assay [12], in assay [14], in [16] and in [18] was inactive.
